Several values for one entry are separate records, joined by “and”; a condition that tells them apart may be missing. Identical values can stand only once. Where a structure was tested more than once in an assay, its records may differ in their call. Activity calls are given as the source filed them. The calls were made as follows: active = hit-call score of the fitted dose curve at least 0.9, where 1 is the maximum; inactive = score below 0.9.
The molecules below were run on Human Leukocyte Antigen - DR isotype (HLADR), HLA-DRA (gene 3122) (assay: BSK_BE3C_HLADR: BioMAP Diversity Plus: BE3C Assay for Human Leukocyte Antigen - DR isotype (HLADR) Biomarker Activity (AID 2283032)). Conditions: primary human bronchial epithelial cells; actives raise or lower the signal.
Procedure, shortened: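 Cell-surface HLA-DR ELISA readout at 24 h after dosing in the BE3C primary human lung bronchial epithelial system; gain or loss of signal against DMSO, with parallel sulforhodamine B staining of total protein for overt cytotoxicity.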
In the case of `O=S(=O)(Cl)C(F)(F)C(F)(F)C(F)(F)C(F)(F)C(F)(F)C(F)(F)C(F)(F)C(F)(F)F`, the AC50 is reported as 44.8 µM (active) and 46.8 µM (active).
`C=C(C)C(=O)OCC(F)(F)C(F)(F)C(F)(F)C(F)F` was tested, and the outcome was “inactive”.
In the case of `NC(=O)C(F)(F)C(F)(F)C(F)(F)C(F)(F)C(F)(F)C(F)(F)C(F)(F)F`, the outcome is reported as “inactive”.
With `NC(=O)C(F)(F)C(F)(F)C(F)(F)C(F)F` the outcome was “inactive”.
With `CCOC(C=C(C)CCC=C(C)C)OCC` the outcome was “inactive”.

Each molecule was assayed on Vascular cell adhesion molecule 1 (VCAM1), VCAM1 (gene 7412) (assay: BSK_4H_VCAM1: BioMAP Diversity Plus: 4H Assay for Vascular cell adhesion molecule 1 (VCAM1) Biomarker Activity (AID 2283033;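 as to outcome: cell-surface VCAM-1 protein measured by ELISA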)). Conditions: primary human endothelial cells (HUVEC); actives raise or lower the signal.
Procedure, shortened: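 VCAM-1 ELISA read 24 h after chemical dosing of HUVEC in the BioMAP 4H system, with gain or loss of signal fitted relative to DMSO. Parallel SRB staining (560 nm) checked overt cytotoxicity.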
`O=S(=O)(Cl)C(F)(F)C(F)(F)C(F)(F)C(F)(F)C(F)(F)C(F)(F)C(F)(F)C(F)(F)F` was tested, and the outcome was “inactive”.
`C=C(C)C(=O)OCC(F)(F)C(F)(F)C(F)(F)C(F)F` was tested, and the outcome was “inactive”.
With `NC(=O)C(F)(F)C(F)(F)C(F)(F)C(F)(F)C(F)(F)C(F)(F)C(F)(F)F` the outcome was “inactive”.
In the case of `NC(=O)C(F)(F)C(F)(F)C(F)(F)C(F)F`, the outcome is reported as “inactive”.
With `CCOC(C=C(C)CCC=C(C)C)OCC` the AC50 was 31.5 µM (active).

What follows are molecules tested on Interferon-gamma inducible Protein 10 (IP10), CXCL10 (gene 3627) (assay: BSK_BE3C_IP10: BioMAP Diversity Plus: BE3C Assay for Interferon-gamma inducible Protein 10 (IP10) Biomarker Activity (AID 2283034)). Conditions: primary human bronchial epithelial cells; actives raise or lower the signal.
Procedure, shortened: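 IP-10 quantified by ELISA in human primary bronchial epithelial cell cultures at 24 hours post-dosing. Gain or loss of signal fitted relative to DMSO; parallel SRB staining assessed overt cytotoxicity.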
`O=S(=O)(Cl)C(F)(F)C(F)(F)C(F)(F)C(F)(F)C(F)(F)C(F)(F)C(F)(F)C(F)(F)F` was tested, and the AC50 was 40.2 µM (active) and 37 µM (active).
`C=C(C)C(=O)OCC(F)(F)C(F)(F)C(F)(F)C(F)F` was tested, and the outcome was “inactive”.
With `NC(=O)C(F)(F)C(F)(F)C(F)(F)C(F)(F)C(F)(F)C(F)(F)C(F)(F)F` the outcome was “inactive”.
For `NC(=O)C(F)(F)C(F)(F)C(F)(F)C(F)F`, the outcome was “inactive”.
`CCOC(C=C(C)CCC=C(C)C)OCC` was tested, and the outcome was “inactive”.

Each molecule was assayed on Monokine induced gamma interferon (MIG), CXCL9 (gene 4283) (assay: BSK_BE3C_MIG: BioMAP Diversity Plus: BE3C Assay for Monokine induced gamma interferon (MIG) Biomarker Activity (AID 2283035;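 as to outcome: MIG protein measured by ELISA in BE3C cultures after 24 h of dosing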)). Conditions: primary human bronchial epithelial cells; actives raise or lower the signal.
Procedure, shortened: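 ELISA quantified MIG after 24 h exposure of primary bronchial epithelial cultures, analysed in both directions relative to DMSO. Cytotoxicity tracked in parallel cultures by sulforhodamine B staining.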
With `O=S(=O)(Cl)C(F)(F)C(F)(F)C(F)(F)C(F)(F)C(F)(F)C(F)(F)C(F)(F)C(F)(F)F` the AC50 was 55.8 µM (active) and 53.6 µM (active).
`C=C(C)C(=O)OCC(F)(F)C(F)(F)C(F)(F)C(F)F` was tested, and the outcome was “inactive”.
For `NC(=O)C(F)(F)C(F)(F)C(F)(F)C(F)(F)C(F)(F)C(F)(F)C(F)(F)F`, the outcome was “inactive”.
With `NC(=O)C(F)(F)C(F)(F)C(F)(F)C(F)F` the outcome was “inactive”.
For `CCOC(C=C(C)CCC=C(C)C)OCC`, the outcome was “inactive”.

Each molecule was assayed on Plasminogen activator inhibitor-1 (PAI1), SERPINE1 (gene 5054) (assay: BSK_BE3C_PAI1: BioMAP Diversity Plus: BE3C Assay for Plasminogen activator inhibitor-1 (PAI1) Biomarker Activity (AID 2283037)). Conditions: primary human bronchial epithelial cells; actives raise or lower the signal.
Procedure, shortened: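 PAI-1 was measured by ELISA in human primary bronchial epithelial cultures 24 h after chemical dosing, with cytotoxicity checked by SRB total-protein staining in parallel cultures. Activity was fitted in both directions relative to DMSO.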
In the case of `O=S(=O)(Cl)C(F)(F)C(F)(F)C(F)(F)C(F)(F)C(F)(F)C(F)(F)C(F)(F)C(F)(F)F`, the AC50 is reported as 45.8 µM (active) and 47.4 µM (active).
`C=C(C)C(=O)OCC(F)(F)C(F)(F)C(F)(F)C(F)F` was tested, and the outcome was “inactive”.
With `NC(=O)C(F)(F)C(F)(F)C(F)(F)C(F)(F)C(F)(F)C(F)(F)C(F)(F)F` the outcome was “inactive”.
With `NC(=O)C(F)(F)C(F)(F)C(F)(F)C(F)F` the outcome was “inactive”.
For `CCOC(C=C(C)CCC=C(C)C)OCC`, the outcome was “inactive”.

The molecules below were run on urokinase plasminogen activator (uPA), PLAU (gene 5328) (assay: BSK_BE3C_uPA: BioMAP Diversity Plus: BE3C Assay for urokinase plasminogen activator (uPA) Biomarker Activity (AID 2283038;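 as to outcome: uPA protein level quantified by ELISA in cell cultures; uPA read one day after compound addition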)). Conditions: primary human bronchial epithelial cells; actives raise or lower the signal.
Procedure, shortened: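 Human primary bronchial epithelial cells were exposed to chemical for 24 h, then uPA levels were measured by ELISA. Responses were fitted bidirectionally against DMSO as negative control and baseline. Parallel SRB staining of total protein gauged overt cytotoxicity.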
In the case of `O=S(=O)(Cl)C(F)(F)C(F)(F)C(F)(F)C(F)(F)C(F)(F)C(F)(F)C(F)(F)C(F)(F)F`, the AC50 is reported as 55.2 µM (active) and the outcome is reported as “inactive”.
With `C=C(C)C(=O)OCC(F)(F)C(F)(F)C(F)(F)C(F)F` the outcome was “inactive”.
With `NC(=O)C(F)(F)C(F)(F)C(F)(F)C(F)(F)C(F)(F)C(F)(F)C(F)(F)F` the outcome was “inactive”.
With `NC(=O)C(F)(F)C(F)(F)C(F)(F)C(F)F` the outcome was “inactive”.
In the case of `CCOC(C=C(C)CCC=C(C)C)OCC`, the outcome is reported as “inactive”.

The molecules below were run on Urokinase-type plasminogen activator receptor (uPAR), PLAUR (gene 5329) (assay: BSK_BE3C_uPAR: BioMAP Diversity Plus: BE3C Assay for Urokinase-type plasminogen activator receptor (uPAR) Biomarker Activity (AID 2283039;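 as to outcome: cells exposed to compound for one day before measurement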)). Conditions: primary human bronchial epithelial cells; actives raise or lower the signal.
Procedure, shortened: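 uPAR levels were measured by ELISA after 24 h compound treatment of primary human bronchial epithelial cells, fitted in both directions relative to DMSO. Parallel SRB staining served as the cytotoxicity read-out.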
For `O=S(=O)(Cl)C(F)(F)C(F)(F)C(F)(F)C(F)(F)C(F)(F)C(F)(F)C(F)(F)C(F)(F)F`, the AC50 was 51.7 µM (active) and 51.6 µM (active).
`C=C(C)C(=O)OCC(F)(F)C(F)(F)C(F)(F)C(F)F` was tested, and the outcome was “inactive”.
With `NC(=O)C(F)(F)C(F)(F)C(F)(F)C(F)(F)C(F)(F)C(F)(F)C(F)(F)F` the outcome was “inactive”.
In the case of `NC(=O)C(F)(F)C(F)(F)C(F)(F)C(F)F`, the outcome is reported as “inactive”.
With `CCOC(C=C(C)CCC=C(C)C)OCC` the outcome was “inactive”.

— PubChem BioAssay (EPA / NIEHS)
